Screening results as filed in PubChem.
HepG2 tox-1 = kills HepG2 cells in TGF-b inhibitor counter-screen. HepG2 CAGA-GFP viability, ATP luminescence, 18 h. actives 0.76% (n = 410,000). Potency, µM (top dose mostly 46.1 µM), without a hit: top-dose activity change, negative = cytotoxicity, most hits filed as cytotoxic. AID 588856
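CellTiter-Glo luminescence gave cytotoxicity after 18 hours at 37 degrees C. The cells were HepG2 CAGA-GFP in 1% FBS DMEM, stimulated with 500 pg/mL TGF-beta after compound addition. %Activity was normalised to no-cell wells (complete cell-killing) and DMSO (no toxicity), and curves were fitted and classified.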
ATXN2 expr inh = reduces ATXN2 reporter expression in HEK-293 cells | HEK-293 ATXN2-luciferase reporter, luminescence, 24 h | Potency, µM (doses to about 57 µM), for the others: top-dose activity change, negative = inhibition, actives largely listed as inhibitors | actives 0.72% (n = 360,000) | AID 1745845; also: % is scaled to controls: 0 for no effect and ±100 for the full control effect; nearly all actives have a fitted effect of over 55% in size
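qHTS (up to 57 uM final) was run with 24 h compound exposure of reporter cells at 37 °C. Each well was multiplexed: SteadyGlo luminescence measured ATXN2-luciferase expression after a fluorogenic Gly-Phe-AFC viability readout (25 uM final).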
KB-V1 cytotox = kills drug-selected multidrug resistant KB-V1 cells | KB-V1 MDR cells viability, CellTiter-Glo, 72 h | Potency, µM (titrated, usually from 46.1 µM), most hits filed as cytotoxic | actives 3.4% (n = 400,000) | AID 1347076; also: % is scaled to controls: 0 for no effect and ±100 for the full control effect; nearly all actives have a fitted effect of over 60% in size
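Drug-selected KB-V1 cells, grown in DMEM lacking phenol red with 10% FBS, receive compound titrations; after three days at 37 degrees C, surviving cell ATP is quantified by CellTiter-Glo luminescence and responses normalized and curve-fitted.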
KB-3-1 cytotox = kills parental KB-3-1 adenocarcinoma cells | actives 1.4% (n = 400,000) | KB-3-1 viability, CellTiter-Glo ATP luminescence, 72 h | Potency, µM (series often up to 46.1 µM), most hits filed as cytotoxic; also: % is scaled to controls: 0 for no effect and ±100 for the full control effect; nearly all actives have a fitted effect of over 60% in size
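Cytotoxicity in the drug-sensitive parental line KB-3-1 was scored as loss of CellTiter-Glo luminescence following 72 h incubation with compound. Values come from curve fitting of normalized concentration-response data.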
ATXN viability = reduces viability in counter-screen for ATXN expression inhibitors | S2 cells (HEK-293 line with an ATXN2-luciferase reporter) viability, CellTiter-Fluor protease fluorescence, 24 h | Potency, µM (highest dose often 56.7 µM), hits mostly cytotoxic | actives 0.49% (n = 400,000); also: nearly all actives have a fitted effect of over 40% in size
TGFb SMAD3 inh = inhibitors of TGF-b signaling | actives 1.2% (n = 410,000) | Potency, µM (titrated, usually from 46.1 µM), without a hit: at the highest dose activity, negative = inhibition, most hits filed as inhibitors | AID 588855 | HepG2 CAGA-GFP TGF-b/SMAD3 reporter, GFP fluorescence, 18 h; TGF-beta stimulated, 500 pg/mL final; also: % is scaled to controls: 0 for no effect and ±100 for the full control effect; nearly all actives have a fitted effect of over 65% in size
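Inhibition of TGF-beta-driven CAGA-GFP reporter expression in HEPG2 cells is measured by cellular GFP fluorescence after 18 h stimulation with 500 pg/mL recombinant TGF-beta in 1% FBS medium at 37 degrees C.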
TGFb CAGA inh = TGF-b pathway inhibition, cherry-pick retest; shares compounds with TGFb SMAD3 inh; HepG2 CAGA-GFP TGF-b reporter, GFP fluorescence, 18 h; cells stimulated with TGF-beta, 500 pg/mL; Potency, µM (series often up to 46.1 µM), for inactives: top-dose activity, negative = inhibition, usual class: inhibitors; actives 63% (n = 1,600); also: % is scaled to controls: 0 for no effect and ±100 for the full control effect; nearly all actives have a fitted effect of over 65% in size
HepG2 tox-2 = HepG2 cytotoxicity, TGF-b inhibitor counterscreen. actives 27% (n = 1,600). AID 720535. shares compounds with TGFb SMAD3 inh. HepG2 CAGA-GFP viability, ATP luminescence, 18 h; cells stimulated with TGF-beta, 500 pg/mL. Potency, µM (titrated, usually from 46.1 µM), for inactives: at the top dose activity, negative = cytotoxicity, usual class: inhibitors; also: % is scaled to controls: 0 for no effect and ±100 for the full control effect; nearly all actives have a fitted effect of over 70% in size
CCL64 TGFb inh = orthogonal confirmation of TGF-b inhibitors in CCL64 cells; actives 41% (n = 1,600); Potency, µM (highest dose often 46.1 µM), without a hit: at the highest dose activity, negative = inhibition, hits mostly inhibitors; AID 720536; CCL64 CAGA-GFP reporter, TGF-b stimulated, GFP fluorescence, 18 h; shares compounds with TGFb SMAD3 inh; also: nearly all actives have a fitted effect of over 65% in size
COP TGFb inh = TGF-b inhibition validated with COP promoter; Potency, µM (titrated, usually from 46.1 µM), inactives show at the top dose activity, negative = inhibition, actives largely listed as inhibitors; AID 720537; actives 3% (n = 1,600); shares compounds with TGFb SMAD3 inh; HepG2 COP-GFP TGF-b reporter, GFP fluorescence, 18 h; cells stimulated by added recombinant TGF-beta; also: nearly all actives have a fitted effect of over 70% in size
* hit, by the source's call; i = inactive; ? = inconclusive; nt = no result given; ! = not confirmed by another sample; [ ] = dose if it differs, or a comment. The list is not random: actives were taken first. Their share in the collection is about 5.9%. Calls follow the shape of the dose curve; as a rule, active = well fitted curve in the direction sought with a large enough effect; inconclusive = small, poorly fitted or top-dose-only effect, or another doubt; inactive = no such curve, though single readings can be large; an effect the other way counts as inactive or inconclusive. Potency is read from the fitted curve at half-maximal effect.

SMILES | HepG2 tox-1 | ATXN2 expr inh | KB-V1 cytotox | KB-3-1 cytotox | ATXN viability | TGFb SMAD3 inh | TGFb CAGA inh | HepG2 tox-2 | CCL64 TGFb inh | COP TGFb inh
Cc1ccc(SC(C)C(=O)NCc2ccncc2)cc1 (stereo not drawn) | -28% | 5% | i | i | i | ? | ? | 3% | 14% | -8%
CCCCN(C(=O)Cc1ccc(S(=O)(=O)N2CCOCC2)s1)c1c(N)n(CCCC)c(=O)[nH]c1=O | 3% | 3% | i | i | i | ? | -12% | 1% | 15% | 6%
N#C/C(=C\c1ccc([N+](=O)[O-])cc1)C(=O)NCCCn1ccnc1 | -7% | -3% | i | ? | i | -19% | nt | nt | nt | nt
Clc1ccc2c(SCC3CO3)c3ccccc3nc2c1 (stereo not drawn) | -49% | ? | 16µM* | ? | nt | 7.9µM* | 16µM* | 18µM* | 21µM* | 16µM*
O=C(Nc1ccc(F)cc1F)c1cc(-c2ccccc2O)no1 | -16% | 14% | ? | i | i | -26% | nt | nt | nt | nt
COc1ccccc1N1CCN(C(=O)c2ccc(C(C)(C)C)cc2)CC1 | -76% | -1% | ? | ? | i | -22% | nt | nt | nt | nt
COc1ccc(-c2cc3nc(C)cc(N4CCN(C(=O)c5ccco5)CC4)n3n2)cc1 | -24% | -15% | i | i | i | -15% | nt | nt | nt | nt
O=C1c2cccc(OCc3ccc(F)cc3)c2CCN1Cc1ccc(F)cc1 | -29% | ? | 3.3µM* | 2.9µM* | i | 6.3µM* | 23µM* | ? | 13µM* | 31%
CCOc1ccc(C(=O)NC(=S)Nc2cccc(NC(=O)c3ccco3)c2)cc1[N+](=O)[O-] | -17% | -27% | ? | 18µM* | i | 8.9µM* | 8.2µM* | -23% | ? | -7%
O=c1oc2ccc3ccccc3c2cc1-c1nnc(Nc2cccc(C(F)(F)F)c2)s1 | 0% | 0% | i | i | i | 5% | nt | nt | nt | nt
COc1ccc(NC(=O)c2c(Nc3ccccc3)sc(C(=O)c3ccc(F)cc3)c2N)cc1 | -58% | ? | ? | 2.1µM* | i | 3.2µM* | -22% | -27% | ? | -1%
Cc1ccc(-c2n[nH]c3c2C(c2ccccc2Cl)N(c2ccc(C(=O)O)cc2)C3=O)cc1 (stereo not drawn) | 4% | ? | ? | i | ? | ? | nt | nt | nt | nt
O=C(NC1CCCC(C(F)(F)F)C1)c1ccc([N+](=O)[O-])o1 (stereo not drawn) | 16µM* | -8% | ? | ? | i | 10µM* | 7.3µM* | 23µM* | ? | ?
Cc1ccc(S(=O)Cc2ccc(C(=O)NCc3ccc(OC(C)C)cc3)o2)cc1 (stereo not drawn) | -16% | nt | nt | nt | nt | -23% | nt | nt | nt | nt
Nc1ccc(C(=O)N/N=C/c2cn(Cc3ccc(F)cc3)c3ccccc23)cc1 | -13% | -8% | i | i | i | 7.9µM* | 5.8µM* | 2.1µM* | -1% | 20%
O=C(c1cnn(-c2nccc(-c3ccco3)n2)c1C1CC1)N1CCCCC1c1cccnc1 (stereo not drawn) | nt | nt | nt | nt | i | nt | nt | nt | nt | nt
Cc1ccc2c(c1)ncc[n+]2CC(=O)c1ccc(F)cc1 | -29% | nt | i | i | nt | ? | nt | nt | nt | nt
Cn1cnc([N+](=O)[O-])c1Sc1nc(N)nc2c1ncn2C1OC(CO)C(O)C1O (stereo not drawn) | -46% | -33% | 1.2µM* | ? | ? | 2µM* | 2.9µM* | 0.92µM* | 3% | 65%
Cc1ccc(NC(=O)COC(=O)c2oc3ccccc3c2C)cc1S(=O)(=O)N1CCOCC1 | -11% | 1% | i | i | i | -11% | nt | nt | nt | nt
COC(=O)c1ccc2nc(-c3ccco3)c(Cc3cccc(F)c3)n2c1 | -19% | 2% | i | i | i | 14µM* | 21µM* | -12% | ? | 25%
O=C(N/N=C/c1ccccc1O)c1cccc2ccccc12 | -21% | nt | ? | i | i | 8.9µM* | ? | ? | ? | 16%
Cc1ccc(CNc2nc(NC(C)C)nc3ccsc23)c(C)c1 | -57% | ? | i | i | ? | ? | nt | nt | nt | nt
CCOc1ccc(N(CC(=O)N/N=C/c2cc([N+](=O)[O-])ccc2Cl)S(C)(=O)=O)cc1 | 0% | -15% | i | i | i | 7.9µM* | 15µM* | -3% | ? | 16%
CCN(CC)S(=O)(=O)c1ccc(N2CCCC2)c(NS(=O)(=O)c2ccccc2)c1 | 8% | -8% | i | i | i | 4% | nt | nt | nt | nt
CC1=C(CO)C(=O)OC([C@@H](C)C2CC[C@H]3C4C[C@H]5O[C@]56[C@@H](O)C=CC(=O)[C@]6(C)C4CC[C@]23C)C1 (stereo partly drawn) | -106% | 3.2µM* | 13µM* | ? | 5.6µM* | 2.8µM* | 0.58µM* | 2.3µM* | 1.2µM* | ?
Cc1ccc2[nH]c(CSc3nnc(C)s3)cc(=O)c2c1 | 4% | 7% | i | i | i | -8% | nt | nt | nt | nt
